The text below walks through data of PubChem BioAssay AID686979 (National Center for Advancing Translational Sciences (NCATS), 2013).

Hit rate of the full screen: of about 420,000 compounds, about 50,000 (12%) were called active. Where a call stands in place of a potency, no number is given. About 26% were inconclusive and are not listed. The call rests on the fitted dose curve; in most records, active means well fitted inhibition curve with a large enough effect; inconclusive means small, poorly fitted or top-dose-only effect; inactive means flat fitted curve, though single readings scatter. Many of the other results were omitted from the sample, so actives are more common in it than they were.
Potency means the concentration at half of the fitted maximal effect.

The assay is described as follows: qHTS for Inhibitors of human tyrosyl-DNA phosphodiesterase 1 (TDP1): qHTS in cells in presence of CPT. Further: nearly all actives have a fitted effect of over 55% in size. Conditions: chicken DT40 Tdp1-/-;hTDP1 cells + 20 nM CPT, ATP luminescence, 48 h; series mostly up to 46.2 µM. The method, boiled down:
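Chicken DT40 Tdp1-/- cells complemented with human TDP1, 400 cells/well, exposed to compounds plus 20 nM camptothecin for at least 48 h at 37 C; viability read as ATP content by CellTiter-Glo luminescence.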
(qHTS replaces the single test concentration by a dilution series.)
Take `COc1ccc(/C(N)=N/OC(=O)CCCc2ccccc2)cc1`: the Potency entry was “inactive”.

As for `CCCN(CC(=O)Nc1ccccc1C)C(=O)c1cc(=O)[nH]c2ccccc12`, the Potency entry is “inactive”.

As to `Cc1ccc(S(=O)(=O)C2(S(=O)(=O)c3ccc(C)cc3)CCCC2)cc1`, the Potency was 7.31 µM (active).

As to `COc1ccccc1/C=C/C=N/NC(=O)CN1CCN(Cc2ccccc2)CC1`, the Potency result was “inactive”.

Turning to `Cc1ccc(-n2cc(CN(C)Cc3nccn3C)c(-c3cccc(C)c3)n2)cc1`, the Potency was 20.6 µM (active).

Consider `COc1cccc(/C=N/Nc2ccc(Cl)nn2)c1`, for which the Potency entry was “inactive”.

Consider `CC(C)CCNC(=O)CSc1nc2ccccc2nc1Cc1ccc(Cl)cc1`, for which the Potency entry was “inactive”.

On to `c1ccc(-c2cc(-c3nnc4sc(-c5ccccn5)nn34)[nH]n2)cc1`, for which the Potency was 11.6 µM (active).

For the compound `O=C(NNC(=O)c1cc(S(=O)(=O)N2CCCCC2)ccc1Cl)c1ccccc1O`, the Potency was 23.1 µM (active).

Turning to `CCCC(=O)n1nc(NCc2ccc(OC)cc2)nc1NCc1ccc(OC)cc1`, the Potency result was “inactive”.

For the compound `O=[N+]([O-])c1ccc(N2CCN(S(=O)(=O)c3ccccc3)CC2)cc1N1CCc2ccccc2C1`, the Potency result is “inactive”.

For `CCOC1=C2CN(S(=O)(=O)c3ccc(C)cc3)[C@H](c3cccs3)C[C@H]2[C@H]2C(=O)N(c3ccccc3)C(=O)[C@H]2C1`, the Potency entry was “inactive”.

Regarding `CCc1ccc(-n2nc(C)c3c(C)cc(=O)n(CC(=O)Nc4ccc(F)cc4C)c32)cc1`, the Potency entry is “inactive”.

Turning to `Cc1ccc(S(=O)(=O)N(Cc2cc3ccccc3[nH]c2=O)CC2CCCO2)cc1` (stereo not given), the Potency entry was “inactive”.

For `Clc1ccc(Nc2ccc3ccccc3n2)cc1`, the Potency entry is “inactive”.

Take `CCC(=O)N1CCC(C(N)=O)(N2CCCCC2)CC1`: the Potency result is “inactive”.

On to `Cc1ccc(S(=O)(=O)c2nnn3c2nc(N2CCN(c4ccccn4)CC2)c2ccccc23)cc1`, for which the Potency entry was “inactive”.

Turning to `CCCCN(C(=O)c1ccc(S(=O)(=O)N2CCOCC2)cc1)C1CCS(=O)(=O)C1` (stereo not given), the Potency result was “inactive”.

In the case of `CCc1nn(CC(=O)N2CCN(CC)CC2)c(=O)c2cccn12`, the Potency entry is “inactive”.

On to `NC(=O)CSc1oc(-c2cccs2)nc1S(=O)(=O)c1ccccc1`, for which the Potency result was “inactive”.

Consider `O=C(Nc1cc2c3c(c1)CC(=O)N3CCC2)c1ccccc1F`, for which the Potency entry is “inactive”.

Turning to `O=C1C(=O)N(c2ccccc2)C(c2ccccc2)C1c1ccccc1` (stereo not given), the Potency entry is “inactive”.

Take `CCOC(=O)C1=C(NC(=S)NC(=O)c2ccccc2)c2ccccc2CC1(C)C`: the Potency result is “inactive”.

In the case of `CC1(C(=O)NS(=O)(=O)c2ccccc2)CCN1C(=O)C/C=C/c1ccccc1` (stereo not given), the Potency result was “inactive”.

Regarding `O=S(=O)(c1ccc(F)cc1)n1ccc(-c2cnc(-c3ccccc3)s2)n1`, the Potency entry was “inactive”.

Regarding `NC(=O)c1ncn([C@@H]2O[C@H](CN=C3NS(=O)(=O)c4ccccc43)[C@@H](O)[C@H]2O)n1`, the Potency entry was “inactive”.

On to `O=C1COc2ccc(S(=O)(=O)NCCc3ccc(Cl)cc3)cc2N1`, for which the Potency result is “inactive”.

On to `CCN(C(=O)CSc1nc(N)cc(=O)[nH]1)C1CCS(=O)(=O)C1` (stereo not given), for which the Potency entry was “inactive”.

With `CCCC(C)C(=O)Nc1ccc(NC(C)=O)cc1` (stereo not given), the Potency entry is “inactive”.

In the case of `O=C1NC(c2ccc(-c3ccccc3[N+](=O)[O-])o2)C(C(=O)c2ccc(Cl)cc2)C(O)(C(F)(F)F)N1` (stereo not given), the Potency is 18.4 µM (active).

Consider `COc1ccc(Cn2c(=O)oc3ccccc32)cc1`, for which the Potency entry was “inactive”.

For `O=C(COC(=O)CNC(=O)C1CCCCC1)NCc1ccccc1`, the Potency result is “inactive”.

Turning to `COc1cc(OC)c(C(=O)NNC(=O)c2ccc(NS(=O)(=O)c3cccs3)cc2)cc1OC`, the Potency entry was “inactive”.

Regarding `CCCc1nn(C)c2c(=O)[nH]c(-c3cc(S(N)(=O)=O)ccc3OCC)nc12`, the Potency result is “inactive”.

Turning to `Cc1cccc(C)c1NC(=O)C1CCCN1C(=O)OC(C)(C)C` (stereo not given), the Potency was 11.6 µM (active).

Take `Cc1cc(C)cc(NC(=O)NCc2ccccn2)c1`: the Potency entry was “inactive”.

For the compound `Cc1cccc(N(C(=O)c2sc(C)nc2C)C(C(=O)NCC2CCCO2)c2ccccc2)c1` (stereo not given), the Potency result was “inactive”.

Consider `CC(C)C(OC(=O)c1cccs1)C(=O)NC1CCCCC1` (stereo not given), for which the Potency result is “inactive”.

In the case of `C=CC[C@H](CC(=O)N(CCO)Cc1ccccc1)C(=O)N[C@@H](COC(=O)[C@@H](CC=C)Cc1ccc(F)cc1)Cc1ccccc1`, the Potency is 23.1 µM (active).

With `COC(=O)c1scc(C)c1NC(=O)CSc1ccc(Cl)cc1`, the Potency result is “inactive”.

For `CCn1c(COc2c(C)cccc2C)nnc1SCc1nc2ccccc2c(=O)[nH]1`, the Potency entry was “inactive”.

Regarding `CC(C)(C)NC(=O)C(c1ccc(Cl)cc1)N(CCO)C(=O)c1snc(C(N)=O)c1N` (stereo not given), the Potency was 13 µM (active).

Take `CCOC(=O)c1oc2ccc(S(=O)(=O)n3nc(-c4ccccc4OC)cc3N)cc2c1C`: the Potency was 18.4 µM (active).

Consider `CNC(=O)c1ccc(NC(=O)c2cccc(C(F)(F)F)c2)cc1`, for which the Potency result was “inactive”.

As to `CCc1ccccc1NC(=O)NCCN1CCCCC1`, the Potency entry was “inactive”.

`Cn1c(SCC(=O)Nc2nccs2)nnc1-c1cccnc1`: the Potency result was “inactive”.

As to `O=C(O)c1ccccc1C(=O)NC1=NN(c2ccccc2)CC1`, the Potency result was “inactive”.

Consider `CCOC(=O)C1=C(N)N2C(=O)C(C)SC2=C(C(=O)OCC)C1c1cc(OC)c(OC)c(OC)c1` (stereo not given), for which the Potency entry is “inactive”.

As for `C=CCn1c(SCC(=O)NC(=O)Cc2ccccc2)nc2ccccc2c1=O`, the Potency result was “inactive”.

With `O=C(CCS(=O)(=O)c1ccccc1)NC1CCCC1`, the Potency entry is “inactive”.

For the compound `Cc1ccc(-c2n[nH]c(=S)n2/N=C/c2cc3c(cc2[N+](=O)[O-])OCO3)cc1`, the Potency entry is “inactive”.

On to `Cn1c2ccccc2c(=O)c2c(O)cccc21`, for which the Potency entry was “inactive”.

For the compound `COc1ccccc1N1CCN(Cc2cc(OC)c3c(c2)OCO3)CC1`, the Potency entry is “inactive”.

As to `COCCCN(C(=O)CSCc1ccc(C)cc1)c1c(N)n(Cc2ccccc2)c(=O)[nH]c1=O`, the Potency entry was “inactive”.

Consider `Cc1ccc(Nc2c3c(nc4ccccc24)CCC3)cc1`, for which the Potency is 11.6 µM (active).

As for `CN(C(=O)c1ccccn1)c1nnc(-c2ccccn2)s1`, the Potency result was “inactive”.

Turning to `CCOc1cc(C)c(S(=O)(=O)NCc2ccccn2)cc1C`, the Potency entry is “inactive”.

For `CCN1CCCC1CNC(=O)c1ccc2c(c1)NC(=O)/C(=C\c1ccccc1F)S2` (stereo not given), the Potency is 18.4 µM (active).

Consider `CCCCCc1ccc(-c2cn(Cc3ccc4ccccc4c3)nn2)cc1`, for which the Potency entry was “inactive”.

As to `O=C(COc1ccc2c(c1)CCC2)N1CCN(c2ccc(F)cc2)CC1`, the Potency result was “inactive”.

`COC(=O)/C=C(\Oc1ccccc1)C1(O)CCCCC1`: the Potency result is “inactive”.

`Cc1ccc(-c2nnn(CC(=O)N(Cc3ccco3)C(C(=O)NC(C)(C)C)c3ccncc3)n2)o1` (stereo not given): the Potency result was “inactive”.

In the case of `CCn1c(SCC(=O)N(C)C2CCS(=O)(=O)C2)nnc1-c1cccs1` (stereo not given), the Potency result was “inactive”.

As to `CCOCCCNC(=O)c1ccc(CS(=O)(=O)c2cccc(C(F)(F)F)c2)o1`, the Potency entry is “inactive”.

For `COc1cccc(CNn2cn[nH]c2=S)c1OCc1ccccc1`, the Potency result was “inactive”.
